Reference: PubChem BioAssay (NCATS)
Results filed as inconclusive are left out. Where a call stands in place of a potency, no number is given. Activity calls are given as the source filed them. Calls come from the whole dose curve; as a rule, active = well fitted inhibition curve with a large enough effect; inconclusive = small, poorly fitted or top-dose-only effect; inactive = flat fitted curve, though single readings scatter.

What was measured:
Assay in all cases: qHTS profiling for inhibitors of Plasmodium falciparum proliferation (AID 504749); note: nearly all actives have a fitted effect of over 60% in size
Details in all cases: P. falciparum in erythrocytes, SYBR Green DNA, 72 h; series mostly up to 28.7 µM
[1] = system: CP266
How it was run: (§1)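 Fluorescence of SYBR Green-bound parasite DNA, read at 485/535 nm, served as the growth measure. Infected erythrocytes were cultured with compound 72 h; artemisinin (0.29 uM) and DMSO wells defined the normalization range.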

[2] = system: CP268
How it was run: as §1

[3] = system: CP269
How it was run: as §1

[4] = system: CP286
How it was run: as §1

[5] = system: CP291
How it was run: as §1

[6] = system: CP297
How it was run: as §1

[7] = system: CP305
How it was run: as §1

[8] = system: CP315
How it was run: as §1

[9] = system: CP325
How it was run: as §1

[10] = system: CP329
How it was run: as §1
Potency is the fitted concentration of half-maximal effect.

Row | SMILES | outcome [1] | outcome [2] | outcome [3] | outcome [4] | outcome [5] | outcome [6] | outcome [7] | outcome [8] | Potency [9] | outcome [10]
1 | CC(O)C(O)[C@H]1CNc2nc(N)[nH]c(=O)c2N1 (some centres not stated) | inactive | inactive | inactive | inactive | inactive | inactive | inactive | inactive | inactive | inactive
2 | CN1C2CCC1CC(OC(c1ccccc1)c1ccccc1)C2 (configuration not stated) |  |  |  |  |  |  |  | inactive |  | inactive
3 | CC(C)NC[C@H](O)COc1ccc(CC(N)=O)cc1 |  | inactive | inactive | inactive | inactive |  | inactive | inactive | inactive | inactive
4 | CCCCCCCCCCCCCCCCCCOC[C@H](COP(=O)([O-])OCC[N+](C)(C)C)OC | inactive | inactive | inactive | inactive | inactive | inactive | inactive | inactive | inactive | inactive
5 | c1ccc(C2CN3CCSC3=N2)cc1 (configuration not stated) |  |  |  |  |  |  |  | inactive | 16.9 µM (active) | 
6 | CCCCCCCCCCCCCCC[C@H](O)[C@H](N)CO | inactive | inactive | inactive | inactive | inactive | inactive | inactive | inactive | inactive | inactive
